For 40 molecules, growth results are on record in PubChem BioAssay (NCI).

This is part of a sample that, as a whole, favours compounds with a hit. Of some 83,000 tested, about 20% had one in any assay.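 For each line, cells grew in 96-well plates with the test compound present at a single concentration for 48 hours.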 Active and inactive are the calls of the source.

This experiment concerns SK-MEL-5 melanoma. Put plainly: NCI-60 one-dose screen, 48 h (100 = growth as untreated, 0 = no growth, -100 = all killed). The conditions noted are these: 10 µM. As to the method: Growth inhibition of the SK-MEL-5 human tumor cell line is measured as a screen for anti-cancer activity. Cells are grown in 96 well plates and exposed to the test compound for 48 hours. Compounds are tested at a single concentration, which is 10^-5 M for most compounds. The reported endpoint is percent growth (GI% or GIPRCNT), where numbers from 0 - 100% represent growth inhibition, and numbers from -100% - 0 represent cell death. For example, a value of 40 represents 60% growth inhibition. A value of 0 means no net growth occurred over the course of the experiment. A value of -40 indicates 40% of cells at the beginning of the experiment died by the end of the experiment. A value of -100 means all cells are dead at the end of the experiment.
NCI-60 Human Tumor Cell Lines Screen was performed using the standard one-dose NCI protocol, which is described in more detail at https://dtp.cancer.gov/discovery_development/nci-60/default.htm.
Compounds with GIPRCNT values below 10 were considered active. Activity score was based on GIPRCNT using the following formula: […]
Score is 0 for GIPRCNT values of 100 or above, 50 for GIPRCNT values of 0, and 100 for GIPRCNT values of -100.
Take `CC(=O)N1C/C(=C/c2ccc(Cl)cc2)C(=O)/C(=C/c2ccc(Cl)cc2)C1`: the growth is -52.1% (active).
To `COc1ccc(OC)c(NC(=O)c2sc3nc4c(cc3c2N)C(=O)CCC4)c1` belongs 66% (inactive); to `CS(=O)(=O)Nc1ccc(Nc2c3ccccc3nc3cc(N)ccc23)cc1`, 5.37% (active).
For `COc1cc(-c2cc(/C=C3\C(=O)Nc4ccccc43)[nH]n2)cc(OC)c1OC` the value was -57% (active); for `COc1ccc([N+](=O)[O-])c(C(=O)O)c1`, 98.5% (inactive).
For the molecule `CS(=O)(=O)Nc1ccc(Nc2c3ccccc3nc3cc([N+](=O)[O-])ccc23)cc1`, the growth is 13.5% (inactive).
For the molecule `COc1cc(Nc2ncnc(Nc3ccc4c(n3)NC(=O)C(C)(C)O4)n2)cc(OC)c1OC`, the growth was 48.2% (inactive).
On to `CC(C)(C#N)Nc1ccccc1`, for which the growth is 107% (inactive).
For the molecule `CCOC(=O)C(NC(=O)C(Cl)Cl)C(O)c1ccccc1` (stereo not given), the growth is 91.4% (inactive).
`CCN(CC)CCN1CC(=O)Nc2cc(Cl)ccc21`: the growth is 98.6% (inactive).
For `O=C(O)CN1C(=O)c2cccc3cccc(c23)C1=O` the value was 106% (inactive); for `O=C1Nc2ccccc2C1=NC1CCCCC1`, 94.3% (inactive).
For `NC(=S)N=Nc1c(O)c2ccccc2c2ccccc12`, the growth was -99% (active).
`Clc1cc2c(c(CSc3nc4ccccc4n4cccc34)c1)OCOC2`: the growth is 83.7% (inactive).
In the case of `NC(=O)c1ccc(-c2cccc3c(=O)nc(N4CCOCC4)oc23)cc1`, the growth is 97.8% (inactive).
For `COc1cc(-c2nc(-c3nnc(-c4ccc(F)c(Cl)c4)o3)c3ccccn23)cc(OC)c1OC` the value was 39.7% (inactive).
`O=C(Nc1ccc(Cl)cc1)N1NC(c2ccc(Cl)cc2)C=C1c1ccccc1` (stereo not given): the growth was 94.6% (inactive).
In the case of `O=C(Nc1cccc(-n2cc(-c3ccncc3)c(-c3ccc(O)c(Cl)c3)n2)c1)c1ccc(Cl)c(Cl)c1`, the growth was 48.1% (inactive).
Turning to `O=C(Nc1cccc(-n2cc(-c3ccncc3)c(-c3ccc(O)c(Cl)c3)n2)c1)c1ccc(N2CCOCC2)c(C(F)(F)F)c1`, the growth is 40.9% (inactive).
As for `COc1cc(NC(=O)CCSc2nc3ccc(Cl)cc3c(=O)n2Cc2ccccc2)cc(OC)c1OC`, the growth is 74.8% (inactive).
As for `COc1ccc2c(c1)C(=O)c1c-2c(OCCN(C)C)nc2ccccc12`, the growth is 37.4% (inactive).
Take `Nc1c(C(=O)Nc2cccc(F)c2)sc2nc3c(cc12)C(=O)CCC3`: the growth is 43.2% (inactive).
Take `CCOC(=O)C(CSC(c1ccccc1)(c1ccccc1)c1ccccc1)NC(=O)C(CSC(c1ccccc1)(c1ccccc1)c1ccccc1)NC(c1ccccc1)(c1ccccc1)c1ccccc1` (stereo not given): the growth was 98.6% (inactive).
As to `CC(=O)c1cc(Cl)ccc1O`, the growth is 103% (inactive).
Take `O=C(N/N=C\c1cc(Cl)ccc1[N+](=O)[O-])c1ccco1`: the growth was 111% (inactive).
Turning to `Clc1ccc(Nc2ccnc(NCCNc3ccnc4cc(Cl)ccc34)n2)cc1`, the growth was -100% (active).
On to `CC(C)(C)c1cc(Br)cc(C(C)(C)C)c1O`, for which the growth is 102% (inactive).
Take `N=C(N)c1ccc(-c2ccc(-c3cccs3)o2)cc1`: the growth is 44.6% (inactive).
For `Cc1ccc(Nc2cc(C)nc(NCCCNc3ccnc4cc(Cl)ccc34)n2)cc1` the value was -100% (active); for `CCOC(=O)C(=Cc1ccc(Br)cc1)C(=O)OCC`, -47.9% (active).
To `CC(=O)O[C@]1(C)CC[C@H]2[C@H](CNCCc3ccc(Cl)cc3)C(=O)O[C@@H]2C2=C(C)C(=O)C[C@H]21` belongs 92.2% (inactive); to `CCN(CC)CCC(=O)Nc1cccc2c1C(=O)c1c(c(O)c3ccccc3c1O)C2=O`, 47.6% (inactive); to `CC/C(=C(/c1ccc(OCCN(C)C)cc1)c1ccc(OC(=O)CCC(=O)c2c(C)[nH]c(/C=C3\N=C(c4ccc[nH]4)C=C3OC)c2C)cc1)c1ccccc1`, 2.36% (active).
In the case of `CCCN(CCC)CCC(O)c1cc2c(c3ccccc13)CCCC2` (stereo not given), the growth is 94.7% (inactive).
Consider `O=[N+]([O-])c1cccc(-c2ncc(-c3ccc(Cl)cc3Cl)[nH]2)c1`, for which the growth was 94.7% (inactive).
In the case of `O=C(Nc1cccc(-n2cc(-c3ccncc3)c(-c3ccc(O)c(Cl)c3)n2)c1)Nc1ccc(Cl)c(Cl)c1`, the growth was -47% (active).
To `COc1cc(OC)cc(-c2cncn2-c2ccc(-c3nc4cc(OC)cc(OC)c4s3)cc2)c1` belongs 39.5% (inactive); to `COc1cccc(-c2cc(-c3cccc(NS(C)(=O)=O)c3)nc(N)c2C#N)c1O`, 11.9% (inactive).
As to `Cc1cn(C2CCCCO2)c(=O)nc1NO` (stereo not given), the growth is 108% (inactive).
To `O=C(O)C(SC(C(=O)O)c1ccccc1)c1ccccc1` (stereo not given) belongs 111% (inactive).
